Data published in PubChem BioAssay (EPA / NIEHS).
Results filed as inconclusive are left out. Active and inactive are the calls of the source. The calls were made as follows: active = hit-call score of the fitted dose curve at least 0.9, where 1 is the maximum; inconclusive = response in the unintended direction; inactive = score below 0.9.

How the values were obtained:
[1] = target: Cellular tumor antigen p53 (Homo sapiens) (UniProt P04637); experiment: TOX21_p53_BLA_p2_ratio: Tox21 HCT-116 p53 Agonism Beta-lactamase Assay, Ratio, Phase 2 (AID 2283592)
Procedure, shortened: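 HCT116 cells carrying a p53-responsive beta-lactamase reporter were plated, incubated 5 h at 37C, then dosed with compounds in DMSO (217-fold dilution) for 16 h. CCF4-AM substrate was added for 2 h at room temperature; the 460/530 nm emission ratio gave gain-of-signal activity relative to DMSO.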

[2] = target: Cellular tumor antigen p53 (Homo sapiens) (UniProt P04637); experiment: TOX21_p53_BLA_p3_ratio: Tox21 HCT-116 p53 Agonism Beta-lactamase Assay, Ratio, Phase 3 (AID 2283596)
Procedure, shortened: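 HCT116 p53-bla cells (4000/well) given compound in DMSO (217-fold dilution) after 5 h, incubated 16 h at 37C. CCF4-AM substrate 2 h at room temperature; 460/530 nm emission ratio, gain fitted against DMSO.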

[3] = TOX21_p53_BLA_p4_viability: Viability Assessment in the Tox21 HCT-116 p53 Agonism Beta-lactamase Assay, Phase 4 (AID 2283597);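 also: hits lower the luminescence signal meaning cytotoxicity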
Procedure, shortened: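 HCT116 p53-bla cells (4000/well) rested 5 h at 37C, then received compounds in DMSO (217-fold dilution) for 16 h at 37C, 5% CO2. CellTiter-Glo was added after the CCF4-AM read, and luminescence was read after 30 min at room temperature.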

[4] = target: Cellular tumor antigen p53 (Homo sapiens) (UniProt P04637); experiment: TOX21_p53_BLA_p5_ratio: Tox21 HCT-116 p53 Agonism Beta-lactamase Assay, Ratio, Phase 5 (AID 2283599)
Procedure, shortened: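 HCT-116 p53-bla cells (4000/well) plated 5 h, dosed with compound (217-fold DMSO dilution) for 16 h at 37 C; CCF4-AM substrate 2 h at room temperature. Activity is the 460/530 nm emission ratio (405 nm excitation), fitted in gain-of-signal direction versus DMSO.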

[5] = TOX21_p53_BLA_p5_viability: Viability Assessment in the Tox21 HCT-116 p53 Agonism Beta-lactamase Assay, Phase 5 (AID 2283600)
Procedure, shortened: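 Cells were plated at 4000/well, rested 5 h at 37C, then given compounds in DMSO (217-fold dilution) for 16 h at 37C, 5% CO2. Following the CCF4-AM beta-lactamase read, CellTiter-Glo was added and luminescence was read after 30 min at room temperature.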

[6] = target: Cellular tumor antigen p53 (Homo sapiens) (UniProt P04637); experiment: TOX21_p53_BLA_p4_ratio: Tox21 HCT-116 p53 Agonism Beta-lactamase Assay, Ratio, Phase 4 (AID 2283601)
Procedure, shortened: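 HCT-116 p53 beta-lactamase reporter cells (4000/well) preincubated 5 h, then compound (217-fold dilution of DMSO stock) for 16 h at 37C. CCF4-AM substrate added 2 h at room temperature; 460/530 nm emission ratio fitted upward versus DMSO.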

Measured: outcome

Chain of Cellular tumor antigen p53 (Homo sapiens) (P04637 whole entry, looked up): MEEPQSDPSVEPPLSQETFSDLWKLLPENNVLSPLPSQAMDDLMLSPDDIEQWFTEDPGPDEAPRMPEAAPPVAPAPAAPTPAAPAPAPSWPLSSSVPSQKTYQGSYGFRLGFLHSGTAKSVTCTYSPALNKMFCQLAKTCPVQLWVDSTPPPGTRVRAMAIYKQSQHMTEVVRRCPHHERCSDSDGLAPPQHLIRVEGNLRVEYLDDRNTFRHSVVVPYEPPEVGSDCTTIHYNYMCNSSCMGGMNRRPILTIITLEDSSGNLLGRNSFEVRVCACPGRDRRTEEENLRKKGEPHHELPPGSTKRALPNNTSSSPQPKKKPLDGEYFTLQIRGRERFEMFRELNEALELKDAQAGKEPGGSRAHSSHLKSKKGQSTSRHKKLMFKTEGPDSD

[Cl][Sn]([Cl])([Cl])[Cl]
inactive: all assays above

CCC(Cl)[N+](=O)[O-] (stereo unspecified)
not listed: [3]
inactive: all other assays above
